Experiment [1] is described as follows: stimulators of insulin release from INS-1E, primary screen, cell-based, 5 mM glucose, NPC library (AID 1117329). The note with it: rat INS-1E insulin secretion, at 10 µM, stronger effect = higher value.
The nature of experiment [2]: growth inhibition of GSK3B-pretreated HCT116 cells – cell-based, CellTiter-Glo, 0.2 to 20 µM (AID 1117336;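 active = compounds lowering colon cancer cell viability after pretreatment blocking the GSK3B kinase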). The note with it: HCT116 viability after GSK3B inhibitor, at 20 µM, stronger effect = higher value. On the technique in general: ATP-based viability assays read luminescence as a measure of living cells.
A short description of experiment [3]: inhibition of endothelial tube formation, primary screen, imaging, VEGF stimulated, CD31 staining, tube area, NPC library (AID 1117340;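 active = compound that reduces growth-factor-driven endothelial tube area in a mixed cell culture, no cutoff stated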). Particulars: VEGF-stimulated ADSC/ECFC co-culture, at 10 µM, stronger effect = higher value.
Experiment [4] in a line: glucagon-like peptide 1 release enhancers, primary assay, NCI-H716 cell line, NPC library (AID 1117341;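 active = compound raises GLP1 secretion from the human gut endocrine cells, with no numeric limit stated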). Particulars: NCI-H716 cells, at 10 µM, stronger effect = higher value.
The nature of experiment [5]: HCT116 colon cancer cell growth inhibition, primary screen, CellTiter-Glo luminescence, NPC library (AID 1117342;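 active = compounds that lower survival of HCT116 colon cancer cells in the luminescence readout, no numeric limit stated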). Particulars: at 20 µM (top of the series).
The nature of experiment [6]: CellTiter-Glo luminescent readout of SW480 viability loss, NPC library primary (AID 1117343;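 active = compounds that lower viability of the colon cancer cells in the luminescence readout, with no numeric limit stated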). The note with it: CellTiter-Glo luminescence; at 20 µM (top of the series).
The nature of experiment [7]: decreased DLD-1 cellular survival, CellTiter-Glo luminescent readout, NPC compound collection, primary HTS (AID 1117346;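 active = compounds that lower survival of DLD-1 colon cancer cells in the luminescence readout, no cutoff given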). Particulars: DLD-1 viability, CellTiter-Glo luminescence; at 20 µM (top of the series).
A short description of experiment [8]: modulation of C. elegans fzo-1 (AID 1259413; call rule not given here;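 note: fzo-1 mutant C. elegans worms in liquid wells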). The note with it: C. elegans fzo-1 modulator screen, mean read-out; stronger effect = higher value.
Experiment [9] is described as follows: differential killing of epithelial or mesenchymal cells, primary screen, imaging, PC-3E GFP, TEM4-18 mCherry, co-culture (AID 1345086;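 active = compounds killing one labelled cell type while sparing the other, by normalised counts and ratio limits, not self-fluorescent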;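 for all read-outs here: cells exposed to compound for 72 h before imaging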;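 for red/green cell ratio (normalised): normalised mesenchymal count divided by normalised epithelial count so high means epithelial killing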). Particulars: imaging cell counts, at 1 µM; for red/green cell ratio (normalised): actives lie on both sides, counts scaled to control wells, 1 = unselective.
Where [10] appears, read: measured here: epithelial PC-3E GFP cell survival.
[11] abbreviates: measured here: mesenchymal TEM4-18 mCherry cell survival.

The values below come from PubChem BioAssay.

Several values for one entry are separate records, joined by “and”; a condition that tells them apart may be missing. Identical values can stand only once. Activity calls are given as the source filed them.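 Rule for the calls, unless noted: active = compound raises insulin release from rat beta cells at 5 mM glucose, no numeric limit stated; inactive = the rest.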

Regarding `CN1CCN(c2c(F)cc3c(=O)c(C(=O)O)cn4c3c2SCC4)CC1`, the insulin secretion stimulation in experiment [1] was 0.05% (inactive). The viability decrease in [2] was 19.8% (inactive). Also, the tube area decrease in experiment [3] is -3.6% (inactive). Also, in [4], the GLP1 secretion stimulation is 1.6% (inactive). Further, the inhibition of viability in experiment [5] is 7.2% (inactive). Moreover, the viability decrease (inhibition) in experiment [6] was -18.1% (inactive); in experiment [7], 0.6% (inactive). Also, the mean signal in [8] was 251 (inactive). In experiment [9], the red/green cell ratio (normalised) is 1.06 (inactive) and 1.18 (inactive). Also, the normalised cell number in experiment [9] (setting [10]) was 1.01 and 0.81; in experiment [9] (setting [11]), 1.07 and 0.95.

For `C[C@H](NC(CCc1ccccc1)C(=O)O)C(=O)N1CCC[C@H]1C(=O)O` (stereo partly specified), the insulin secretion stimulation in experiment [1] was 0.1% (inactive). Further, in experiment [2], the viability decrease was -6.3% (inactive). The tube area decrease in experiment [3] was -8% (inactive). Further, the GLP1 secretion stimulation in experiment [4] was 1.4% (inactive). In experiment [5], the inhibition of viability was 2.7% (inactive). Moreover, the viability decrease (inhibition) in experiment [6] was -8.4% (inactive); in experiment [7], -2.7% (inactive). Also, the mean signal in experiment [8] is 226 (inactive).

Take `OCCOCCN1CCN(C2=Nc3ccccc3Sc3ccccc32)CC1`: the insulin secretion stimulation in experiment [1] was 2.8% (inactive). The viability decrease in experiment [2] is -12.8% (inactive). For the same compound, in experiment [3], the tube area decrease was 18.9% (inactive). The GLP1 secretion stimulation in experiment [4] was 2.3% (inactive). Besides, the inhibition of viability in experiment [5] is 10.6% (inactive). The viability decrease (inhibition) in experiment [6] is 14% (inactive); in experiment [7], 7.8% (inactive). Besides, the mean signal in experiment [8] was 248 (inactive). Besides, the red/green cell ratio (normalised) in experiment [9] is 0.87 (inactive). The figures for the normalised cell number in experiment [9] (setting [10]) and in experiment [9] (setting [11]) were 1.08 and 0.94, respectively.

Regarding `CCCc1c(OCCCCc2nn[nH]n2)ccc(C(C)=O)c1O`, the insulin secretion stimulation in [1] was -0.7% (inactive). Also, the viability decrease in experiment [2] was 49.9% (inactive). In addition, the tube area decrease in [3] was 15.6% (inactive). In experiment [4], the GLP1 secretion stimulation is 6.3% (inactive). Also, in experiment [5], the inhibition of viability was 54.3% (active). Also, the viability decrease (inhibition) in experiment [6] was 29.7% (inactive); in [7], 27.7% (inactive). The mean signal in [8] is 231 (inactive).

Regarding `CN(C)CC[C@@H](c1ccc(Cl)cc1)c1ccccn1`, in [1], the insulin secretion stimulation is 81.7% (active). Besides, the viability decrease in experiment [2] was -5.1% (inactive). Moreover, the tube area decrease in [3] is -4% (inactive). Also, in [4], the GLP1 secretion stimulation is 5.7% (inactive). Also, the inhibition of viability in [5] was 28.8% (inactive). Besides, the figures for the viability decrease (inhibition) in [6] and in [7] were 35.9% (inactive) and -3.4% (inactive), respectively. The mean signal in experiment [8] is 251 (inactive).

In the case of `OCc1cccnc1`, the insulin secretion stimulation in experiment [1] is -1.9% (inactive). Also, the viability decrease in experiment [2] was -11.1% (inactive). For the same compound, the tube area decrease in experiment [3] was -10% (inactive). The GLP1 secretion stimulation in experiment [4] was 1.4% (inactive). In addition, in [5], the inhibition of viability was -9.5% (inactive). The viability decrease (inhibition) in experiment [6] was -6.5% (inactive); in experiment [7], 7.3% (inactive). In experiment [8], the mean signal was 224 (inactive).

Regarding `O=C1c2cccc3c2[C@H](CCC3)CN1[C@@H]1CN2CCC1CC2`, the insulin secretion stimulation in experiment [1] was 2.7% (inactive). The viability decrease in experiment [2] was 19.7% (inactive). Further, the tube area decrease in experiment [3] was -6.9% (inactive). In addition, in experiment [4], the GLP1 secretion stimulation is -4.5% (inactive). For the same compound, the inhibition of viability in experiment [5] was 42% (inactive). Also, the viability decrease (inhibition) in experiment [6] was 31% (inactive); in [7], 29.6% (inactive). Besides, in experiment [8], the mean signal is 244 (inactive).

Take `Clc1ccc2c(c1)CCc1cccnc1C2=C1CCNCC1`: the insulin secretion stimulation in experiment [1] is 37.7% (active). In addition, the viability decrease in experiment [2] was 50.4% (active). In addition, the tube area decrease in [3] is 9.9% (inactive). In addition, in experiment [4], the GLP1 secretion stimulation is 21.1% (active). Further, the inhibition of viability in [5] was 55.5% (active). The viability decrease (inhibition) in experiment [6] was 97.8% (active); in experiment [7], 30% (inactive). The mean signal in [8] was 228 (inactive). The red/green cell ratio (normalised) in experiment [9] was 0.84 (inactive) and 1.39 (inactive). Also, the normalised cell number in [9] (setting [10]) is 1.16 and 0.83; in experiment [9] (setting [11]), 0.98 and 1.15.

For `CC(=O)Nc1ccc(CC(=O)O)cc1`, the insulin secretion stimulation in [1] was -2.2% (inactive). In experiment [2], the viability decrease was -4.5% (inactive). For the same compound, the tube area decrease in experiment [3] was 12.1% (inactive). For the same compound, the GLP1 secretion stimulation in experiment [4] was 0.9% (inactive). Also, in experiment [5], the inhibition of viability is -11% (inactive). Besides, the results for the viability decrease (inhibition) in experiment [6] and in experiment [7] were 16.5% (inactive) and -2.4% (inactive), respectively. For the same compound, the mean signal in experiment [8] was 292 (inactive).
